# Results reported in PubChem BioAssay AID1645883 (National Center for Advancing Translational Sciences (NCATS), 2021).
# The campaign covered roughly 16,000 compounds. About 160 (1%) were called active. Another 8% or so got no clear call; they are omitted. Shown is part of a subset that was picked to be rich in actives. Values without a mark were called inactive. The call rests on the fitted dose curve; in most records, active means well fitted activation curve with a large enough effect; inconclusive means small, poorly fitted or top-dose-only effect; inactive means no such curve, though single readings can be large or run the other way.
# Molecular target: Rap guanine nucleotide exchange factor 3 (Homo sapiens) (UniProt O95398)
# Experiment: Validation qHTS for agonist of cAMP-regulated guanine nucleotide exchange factor 3 (EPAC1); further: nearly all actives have a fitted effect of over 70% in size
# Conditions: EPAC1 Rap1b BODIPY-GDP exchange, fluorescence; max response: stronger effect = higher value, percent of cAMP control response
# From the text: Assay Provider (PI): Xiaodong Cheng Ph.D.
# The University of Texas Medical Branch, […], TX
# In multi-cellular eukaryotic organisms, the effects of cAMP are transduced by two ubiquitously-expressed intracellular cAMP receptors, the classic protein kinase A/cAMP-dependent protein kinase (PKA/cAPK) and the more recently discovered exchange protein directly activated by cAMP/cAMP-regulated guanine nucleotide exchange factor (EPAC/cAMP-GEF). Both PKA and EPAC are ubiquitously expressed in all tissues, and an increase in intracellular cAMP levels will lead to the activation of both PKA and EPAC. Therefore, careful dissections of the individual role and relative contribution of EPAC and PKA within the overall cAMP signaling in various model systems are critical for further elucidating the mechanism of cAMP signaling. To date no EPAC-specific antagonists and agonist, as well as isoform-specific agonists have been reported, and developing EPAC-specific pharmacological probes to determine the physiological functions that EPAC play in the overall cAMP-mediated signaling remains a major challenge within the research field. Furthermore, identified regulators of EPAC may lead to new mechanism-based therapeutic strategies specifically targeting the EPAC / cAMP-signaling components as EPAC has been implicated to play important roles in major human pathological conditions such as diabetes, heart disease, and cancer.
# This qHTS will be used to screen the Molecular Libraries Small Molecule Repository (MLSMR) as a concentration-titration series using the NCGC unique quantitative screening (qHTS) platform to find activators for EPAC1. In addition, this assay will also be used as a counterscreen for the EPAC2 qHTS. This fluorescent based assay is developed and validated for EPAC1 that measures exchange using EPAC effector Rap1 complex with BODIPY-GDP, a GDP analog with a tethered fluorophores. Activators are identified by monitoring the change in fluorescence signal as the exchanged free BODIPY-GDP has a reduced fluorescence compared to Rap1-bound BODIPY-GDP. Increase in signal (activation) is the desired outcome for the EPAC1 agonist while no activity in this assay is desired for the EPAC2 agonist counterscreen.
# [1] de Rooij, J., Zwartkruis, F. J., Verheijen, M. H., Cool, R. H., Nijman, S. M., Wittinghofer, A., and Bos, J.L. (1998) Nature 396, 474-477.
# Briefly, three uL of reagents (100 nM EPAC1, 250 nM RAP1B-BODIPY-GDP, 50 uM GDP) were dispensed into a 1536-well Greiner black solid-bottom medium binding assay plate. Controls and test compounds (23 nL) were transferred to the plate via a Kalypsys pin tool equipped with a 1536-pin array. The plates were centrifuged at 1,000 rpm for 15 seconds followed by 5 minute incubation at room temperature. The assay plates were read at 5 minute intervals for 30 minutes in the ViewLux plate reader using 480nm excitation and 540nm emission filters. The results were normalized to the agonist positive control of 6.5 mM cAMP.
# On the % scale 0 is the no-effect control and ±100 the full control effect; potency means the concentration at half of the fitted maximal effect.
# Chain of Rap guanine nucleotide exchange factor 3 (Homo sapiens) (O95398 whole entry, looked up): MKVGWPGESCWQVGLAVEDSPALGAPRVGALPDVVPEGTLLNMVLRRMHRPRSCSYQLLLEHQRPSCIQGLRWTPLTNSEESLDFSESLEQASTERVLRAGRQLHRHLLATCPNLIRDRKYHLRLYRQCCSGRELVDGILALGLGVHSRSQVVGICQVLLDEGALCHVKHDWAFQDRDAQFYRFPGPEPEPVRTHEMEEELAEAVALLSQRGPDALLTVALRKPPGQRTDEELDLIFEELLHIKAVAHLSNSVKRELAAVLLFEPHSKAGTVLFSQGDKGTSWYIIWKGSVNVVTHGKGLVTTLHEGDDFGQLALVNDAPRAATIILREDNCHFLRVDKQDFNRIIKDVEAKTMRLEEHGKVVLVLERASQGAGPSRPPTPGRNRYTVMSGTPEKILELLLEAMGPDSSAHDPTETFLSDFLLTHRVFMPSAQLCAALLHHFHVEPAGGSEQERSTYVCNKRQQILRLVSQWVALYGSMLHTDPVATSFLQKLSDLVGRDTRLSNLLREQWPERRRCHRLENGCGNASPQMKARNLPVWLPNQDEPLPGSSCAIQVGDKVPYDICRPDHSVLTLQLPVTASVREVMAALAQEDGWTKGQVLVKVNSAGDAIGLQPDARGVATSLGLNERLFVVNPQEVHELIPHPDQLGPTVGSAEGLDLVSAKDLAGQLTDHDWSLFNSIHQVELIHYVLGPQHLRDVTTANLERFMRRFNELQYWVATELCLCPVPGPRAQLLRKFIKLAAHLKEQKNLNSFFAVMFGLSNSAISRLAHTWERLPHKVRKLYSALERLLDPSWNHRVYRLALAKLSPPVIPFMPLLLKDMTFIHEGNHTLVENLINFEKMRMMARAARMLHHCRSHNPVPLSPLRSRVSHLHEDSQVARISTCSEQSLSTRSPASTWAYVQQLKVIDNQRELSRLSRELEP
Compound,max response,Potency
Cc1cccc(CN2Cc3cccc4c3[C@H](C=CC4)CC2=S)c1,29.3%,
FC(F)(F)c1ccccc1-c1nc(-n2ccnc2)c2ccccc2n1,0.971%,
CCC1CN(CCNC(=O)c2cccc(C)n2)Cc2cc(OC)ccc2O1 (centres undefined),8.26%,
Cc1cc[n+](C2CCCCC2)cc1,-16.9%,
NC(=O)c1sc(-c2ccsc2)cc1N,-9.78%,
CC(=O)c1ccc(F)c(-c2cc(C)cc3c2OC(CNC(=O)Cc2c[nH]c4ccccc24)C3)c1 (centres undefined),24.4%,
C=CC(C1=CC(=O)C=CC1=O)c1ccc(O)cc1 (centres undefined),3.74%,
Cc1ccc(/C(=C/CN2CCCC2)c2ccccn2)cc1,-20.9%,
CC(=O)N1CCC2(CCCN(c3ncccn3)C2)CC1,-18.4%,
CCOC(=O)C[C@H]1c2ccc(C(F)(F)F)cc2S(=O)(=O)N1c1ccccc1,-85%,
CC(=O)N1CCC2(CC1)CCN(c1ccncc1)CC2,-44.5%,
CN1CCN2c3ccccc3Cc3ccccc3[C@@H]2C1,-0.216%,
COc1cc(=O)n2c(c1C(=O)NC(C)c1ccco1)CCN(C(=O)c1cn3ccc(C)cc3n1)CC2 (centres undefined),-8.43%,
COc1cccc(Cn2c(=O)cnc3cncnc32)c1,-1.3%,
O=C(O)C1CCN(c2ncnc3ccc(-c4ccccc4C(F)(F)F)cc23)CC1,-7.12%,
O=C(O)CCc1cccnc1,-31.6%,
COc1ccc(CNc2ncncc2-c2ccccc2C)c(OC)c1,-35%,

Compound,max response,Potency
CC1=C(/C=C/C(C)=C/C=C/C(C)=C/C=C/C=C(C)/C=C/C=C(C)/C=C/C2=C(C)CCCC2(C)C)C(C)(C)CCC1,-9%,
CNc1cc(-c2c(C)noc2C)ncn1,2.2%,
Cn1cccc1C(=O)N1CCC2(CC1)CN(c1cccc(-c3ccccc3)c1)C2,,112 µM (active)
O=C(c1csnn1)N1CCC[C@@]2(CCN(c3cccc(-c4ccccc4)c3)C2)C1,-63.8%,
COc1ccc(/C=C2\NC(=O)[C@@H]3Cc4ccccc4CN3C2=O)cc1,5.8%,
NC(=O)C(=O)N/N=C/c1ccc([N+](=O)[O-])o1,-37.2%,
O=C(CCN1Cc2ccccc2OC(c2ccccc2)C1)N[C@@H]1CS(=O)(=O)C[C@H]1O (some centres undefined),0.897%,
CCS(=O)(=O)Nc1cc(C(=O)N2C[C@@H](C)O[C@@H](C)C2)c2c(c1)nc(-c1ccccc1)n2C,19.2%,
CNc1nc(-c2ccccc2OC)nc2ccccc12,24.4%,
CCC1CN(CCNC(=O)c2cccnc2C)Cc2cc(OC)ccc2O1 (centres undefined),1.97%,
O=C(NCCN1CCOCC1)c1cnn(-c2nccc(-c3cccs3)n2)c1C1CC1,-10.9%,
Cc1noc(C)c1-c1nc(Nc2ccccc2)c2ccccc2n1,-34.4%,
O=c1c(-c2cc(F)cc(F)c2)nc2cnc(Oc3ccccc3)nc2n1C[C@H]1CCCO1,-26.8%,
COc1ccccc1CNc1ncncc1-c1cccc(NS(C)(=O)=O)c1,-3.54%,
c1ccc2c(Nc3ccncc3)nc(-c3ccoc3)nc2c1,-4.89%,
COc1ccccc1-c1cc(NCc2cccs2)ncn1,-0.282%,
CC(C)[C@H](CO)Nc1nc(Nc2cc(N)cc(Cl)c2)c2ncn(C(C)C)c2n1,16.3%,
